Screening results as filed in PubChem BioAssay.
FadD28 binding: inhibitors of Mycobacterium tuberculosis FadD28 bisubstrate binding. FadD28 bisubstrate probe binding, fluorescence polarization. inhibition, % at 12.5 µM. actives 0.22% (n = 360,000); in the data active = inhibition above about 8.5%, passing the limit was not always enough
RecA splice inh: blocks M. tuberculosis RecA intein splicing; P9WHJ3; cell-free RecA intein splicing, fluorescence; inhibition, % (concentration not given with the values); actives 0.75% (n = 290,000); in the data active = inhibition above about 30%;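 note: 0% = vehicle wells and 100% = reference inhibitor control wells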
TcdB GH inh: inhibitors of Clostridioides difficile toxin B glycohydrolase; TcdB glycohydrolase enzymatic assay, plate reader; inhibition, % at 9.99 µM; P18177; actives 0.24% (n = 350,000); in the data active = inhibition above about 10%
BioA inh: blocks M. tuberculosis BioA enzyme activity; purified M. tuberculosis BioA enzyme, plate reader; inhibition, % at 9.99 µM; actives 0.096% (n = 360,000); AID 602481; in the data active = inhibition above about 40%
UGM FP inh: inhibitors of M. tuberculosis UDP-galactopyranose mutase; actives 0.06% (n = 320,000); AID 504406; inhibition, % at 10 µM; purified UGM, fluorescence polarization probe displacement; P9WIQ1; in the data active = inhibition above about 10%, passing the limit was not always enough
Target sequence (P9WIQ1 whole entry, looked up): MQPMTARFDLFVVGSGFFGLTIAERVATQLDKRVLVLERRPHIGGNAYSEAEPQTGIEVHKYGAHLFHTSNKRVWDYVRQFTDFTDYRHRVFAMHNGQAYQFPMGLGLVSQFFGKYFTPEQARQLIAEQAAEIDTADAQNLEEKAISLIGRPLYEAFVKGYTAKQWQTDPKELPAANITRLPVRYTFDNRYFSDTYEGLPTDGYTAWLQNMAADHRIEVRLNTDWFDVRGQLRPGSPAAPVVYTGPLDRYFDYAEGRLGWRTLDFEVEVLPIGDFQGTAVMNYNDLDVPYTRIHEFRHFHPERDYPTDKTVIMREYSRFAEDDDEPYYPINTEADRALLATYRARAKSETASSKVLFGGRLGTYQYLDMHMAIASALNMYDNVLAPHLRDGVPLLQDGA
Rv3671c protease: Rv3671c (M. tuberculosis) protease inhibition; inhibition, % at 5.96 µM; actives 0.048% (n = 320,000); AID 2606; in the data active = inhibition above about 38%;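 note: extracellular domain of Rv3671c used as enzyme; 0% = enzyme with DMSO and 100% = no enzyme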
Starred values were filed as active, the others as inactive. Hits are enriched below; roughly 0.9% of the tested compounds scored in any of these assays.

CCS(=O)(=O)Nc1ccc2c(c1)OC[C@H](C)NC[C@@H](C)[C@@H](OC)CN(C)C2=O was read as BioA inh -0.6.
Screening O=C(O)c1c(C(=O)O)c(-c2ccc(Br)cc2)n2c1CSC2 returned FadD28 binding 12.6*, RecA splice inh -1.3, TcdB GH inh 0.6, BioA inh 0.4, UGM FP inh -3.5 and Rv3671c protease -5.6.
For O=C(COc1ccc(/C=N/NC(=O)c2ccc(O)cc2)cc1)Nc1cccc([N+](=O)[O-])c1 the results were FadD28 binding -0.2, TcdB GH inh 15.4*, UGM FP inh 0.2 and Rv3671c protease -73.2.
For O=C(C[C@@H]1C=C[C@@H](NC(=O)c2cccc(F)c2)[C@@H](CO)O1)Nc1nccs1 the results were TcdB GH inh -1.5 and BioA inh 1.4.
For Nc1c(C(=O)NC2CC2)sc2nc3c(c(-c4ccco4)c12)CC/C3=C/c1ccco1 the results were FadD28 binding 18.1*, UGM FP inh -1.9 and Rv3671c protease 11.0.
`C[C@@H]1CN([C@H](C)CO)C(=O)c2ccccc2-c2ccccc2CO[C@@H]1CN(C)Cc1ccc(-c2ccccc2)cc1` gave TcdB GH inh 0.8.
Screening O=C(Nc1ccc(C(=O)O)cc1)/C(=C\c1ccco1)NC(=O)c1ccc(Br)cc1 returned FadD28 binding -1.7, TcdB GH inh 0.1 and BioA inh -0.5.
For Cc1ccc(N2C(=O)c3cccc4c(N)ccc(c34)C2=O)c2cccnc12 the results were FadD28 binding 0.2, RecA splice inh -9.6, TcdB GH inh -0.1, BioA inh -2.4, UGM FP inh 7.2 and Rv3671c protease -21.1.
`O=C(CCN1C(=O)/C(=C/c2ccco2)SC1=S)Nc1ccc(C(=O)O)c(O)c1` gave FadD28 binding 11.4*, RecA splice inh 26.8, TcdB GH inh 0.3, BioA inh 0.8, UGM FP inh 1.2 and Rv3671c protease -18.8.
Screening CC(Cc1ccc(O)cc1)NCC(O)c1ccc(O)c(O)c1 (stereo not given) returned FadD28 binding 8.2*, TcdB GH inh -7.0 and BioA inh -1.2.
For CCS(=O)(=O)C1=NN2C(=N)/C(=C\c3ccc(OS(=O)(=O)c4ccccc4)c(OC)c3)C(=O)N=C2S1 the results were RecA splice inh 10.4, UGM FP inh -1.1 and Rv3671c protease -21.6.
CC(C)NC(=O)N(C)C[C@@H]1Oc2ncc(-c3ccccc3F)cc2C(=O)N([C@H](C)CO)C[C@H]1C was read as TcdB GH inh 0.2.
Screening CSC1=NSC2=NC(=O)/C(=C\c3ccc(OC(=O)c4ccco4)cc3)C(=N)N12 returned FadD28 binding 0.4, RecA splice inh -0.2, TcdB GH inh 0.7, BioA inh 2.1, UGM FP inh 1.6 and Rv3671c protease -18.2.
Screening CSc1ccccc1NC(=O)C1=CC(c2ccc(C)cc2)=NS(=O)(=O)N1C returned FadD28 binding -0.9, RecA splice inh 6.1, TcdB GH inh 29.1*, BioA inh -1.7, UGM FP inh 0.5 and Rv3671c protease -1.3.
For C[C@@H]1CN([C@H](C)CO)C(=O)Cc2cc(NS(=O)(=O)c3ccc(F)cc3)ccc2O[C@H]1CN(C)S(=O)(=O)c1cccs1 the results were TcdB GH inh -2.0 and BioA inh -4.1.
Screening CC(=O)[C@@]1(O)Cc2c(O)c3c(c(O)c2[C@H](O[C@H]2C[C@H](N)[C@H](O)[C@H](C)O2)C1)C(=O)c1ccccc1C3=O returned FadD28 binding 74.2*, TcdB GH inh -3.1 and BioA inh -93.9.
Screening Cc1cccnc1NC(=S)NCCc1ccccc1 returned FadD28 binding -3.2, RecA splice inh 1.2, TcdB GH inh 0.3, UGM FP inh 0.5 and Rv3671c protease -12.4.
Screening CCOc1ccc2c(c1)C(NC(C)=O)C(=O)N2CCN1CCOCC1 (stereo not given) returned FadD28 binding -2.2, RecA splice inh 43.0*, TcdB GH inh 1.8, BioA inh 0.5 and UGM FP inh 0.3.
`CCCNC(=O)N1CC2(C1)[C@@H](c1ccccc1)[C@H](CO)N2Cc1ccc(F)cc1` gave TcdB GH inh 0.4.
`NS(=O)(=O)c1ccc(CCNC(=O)c2ccc(CS(=O)(=O)c3ccc(Br)cc3)o2)cc1` gave FadD28 binding -4.6, RecA splice inh -2.0, TcdB GH inh 11.9*, BioA inh 0.2, UGM FP inh -0.1 and Rv3671c protease -1.0.
Screening CCCCCC(=O)Nc1cc(S(=O)(=O)O)cc2cc(S(=O)(=O)O)cc(O)c12 returned FadD28 binding 35.0* and TcdB GH inh -4.6.
COC(=O)C[C@H]1CC[C@@H]2[C@@H](COc3ccc(NC(=O)c4cccc(OC)c4)cc3C(=O)N2C)O1 was read as TcdB GH inh 10.8* and BioA inh 11.9.
CC[C@H](C)[C@@H]1NC(=O)c2cc([N+](=O)[O-])cc(I)c2NCC[C@@H](C(N)=O)NC(=O)[C@H](CCCN=C(N)N)NC1=O was read as TcdB GH inh 10.2*, UGM FP inh -1.9 and Rv3671c protease 5.5.
Screening O=Nc1c(O)ccc2cc(S(=O)(=O)O)ccc12 returned FadD28 binding -2.1 and BioA inh -2.2.
For COc1ccc2c3c([nH]c2c1)[C@H](CO)N(C)CC31CN(S(=O)(=O)c2cn(C)cn2)C1 the results were TcdB GH inh 1.0.
Screening CC(=O)c1c(C)[nH]c(C(=O)Nc2ccc(C)c(C)c2)c1C returned FadD28 binding -0.4, RecA splice inh 2.2, BioA inh -2.0, UGM FP inh -3.4 and Rv3671c protease 2.9.
For O=C(C1CC1)N1CC[C@H]2[C@H](CO)Nc3ccc(Br)cc3[C@H]21 the results were TcdB GH inh -1.3 and BioA inh 30.4.
For O=C(NC1CCCCC1)N1CC(=O)N2[C@H](C1)[C@@H](c1ccc(-c3ccccc3)cc1)[C@@H]2CO the results were TcdB GH inh -0.1.
COC(=O)C[C@H]1CC[C@H]2[C@@H](COC[C@H](O)CN2C(=O)Nc2cccc(F)c2)O1 was read as TcdB GH inh 0.3 and BioA inh 3.8.
For O=c1ccc2cc3c([nH]c4ccc(Br)cc43)oc-2c1O the results were FadD28 binding 21.5*, RecA splice inh 19.5, BioA inh 2.7, UGM FP inh 3.4 and Rv3671c protease -15.0.
Screening COc1cc(/C=C2\SC(=S)N(C(C(=O)O)c3ccccc3)C2=O)cc(OC)c1OC (stereo not given) returned FadD28 binding 0.1, RecA splice inh 9.2, TcdB GH inh 0.3, BioA inh -0.2, UGM FP inh 3.1 and Rv3671c protease -0.9.
Screening CCOC(=O)c1ccc(N2C(=O)c3n[nH]c(C)c3C2c2cccnc2)cc1 (stereo not given) returned FadD28 binding 0.2, RecA splice inh -3.3, BioA inh 8.3, UGM FP inh -1.1 and Rv3671c protease -9.4.
Screening Cc1cc(=O)oc2c3c(cc(OCC(=O)NCCCn4ccnc4)c12)OC(C)(C)CC3 returned FadD28 binding -0.6, RecA splice inh 8.1, TcdB GH inh 0.3, BioA inh 19.7, UGM FP inh 1.7 and Rv3671c protease 1.9.
